PubChem BioAssay AID1159580 (chemical genetic matrix, 2015)
Out of some 5,500 compounds screened, about 2,000 (36%) were called active. Another 18% or so got no clear call; they are omitted. Rule as the data show it: active = normalized growth mostly below about 0.91 (no sharp cut-off); inconclusive = no clear call, values can overlap the other calls; inactive = mostly above about 0.92. This is one part of the list.

Assay: chemical genetic growth profiling, strain panel (AID 1159580);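 also: tested at 20 µM; growth read once vehicle control cultures reached saturation at 30 °C; 1 = growth at the plate median or of vehicle wells; lower values mean less growth of the strain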
Conditions: growth OD

Measured: normalized growth

C1CCN(CCC2CCCCN2)CC1 (stereo not drawn)
inactive: S. cerevisiae deletion strains, locus YAL013W, strain DEP1, hits give low values 0.999 | S. cerevisiae deletion strains, locus YBR229C, strain ROT2, hits give low values 1.01 | S. cerevisiae deletion strains, locus YDL101C, strain DUN1, hits give low values 0.995 | S. cerevisiae deletion strains, locus YDL134C, strain PPH21, hits give low values 1 | S. cerevisiae deletion strains, locus YDR150W, strain NUM1, hits give low values 0.936 | S. cerevisiae deletion strains, locus YEL061C, strain CIN8, hits give low values 1.02 | S. cerevisiae deletion strains, locus YGR078C, strain PAC10, hits give low values 1 | S. cerevisiae deletion strains, locus YHR030C, strain SLT2, hits give low values 1.08 | S. cerevisiae deletion strains, locus YHR087W, strain rtc3, hits give low values 1 | S. cerevisiae deletion strains, locus YJR043C, strain POL32, hits give low values 1 | S. cerevisiae deletion strains, locus YJR075W, strain HOC1, hits give low values 0.998 | S. cerevisiae deletion strains, locus YKL190W, strain CNB1, hits give low values 0.998 | S. cerevisiae deletion strains, locus YLR039C, strain RIC1, hits give low values 1.01 | S. cerevisiae deletion strains, locus YLR058C, strain SHM2 (second series), hits give low values 1.01 | S. cerevisiae deletion strains, locus YLR085C, strain ARP6, hits give low values 1.01 | S. cerevisiae deletion strains, locus YLR262C, strain YPT6, hits give low values 1 | S. cerevisiae deletion strains, locus YML094W, strain GIM5, hits give low values 1.01 | S. cerevisiae deletion strains, locus YMR219W, strain ESC1, hits give low values 1 | S. cerevisiae deletion strains, locus YMR263W, strain SAP30, hits give low values 1.01 | S. cerevisiae deletion strains, locus YNL153C, strain GIM3, hits give low values 1 | S. cerevisiae deletion strains, locus YNL298W, strain CLA4 (second series), hits give low values 0.981 | S. cerevisiae deletion strains, locus YNL322C, strain KRE1, hits give low values 0.995 | S. cerevisiae deletion strains, locus YNR030W, strain Alg12, hits give low values 0.996 | S. cerevisiae deletion strains, locus YOL006C, strain TOP1, hits give low values 0.964 | S. cerevisiae deletion strains, locus YPL055C, strain LGE1, hits give low values 0.967 | S. cerevisiae deletion strains, locus YPL241C, strain CIN2, hits give low values 0.993 | S. cerevisiae deletion strains, locus YPR135W, strain CTF4, hits give low values 1.08 | S. cerevisiae strains, strain wild type, hits give low values 0.996
